Compounds with a hit are over-represented: about 10% of the library has one in this group of screens.
MCF10A rerep: DNA re-replication induction in MCF 10a cells; MCF 10A DNA re-replication, Hoechst nuclear intensity, 48 h; Potency, µM (highest dose often 46.1 µM), without a hit: at the top dose activity, positive = re-replication, hits mostly activators; 350,000 tested, 2.9% active; AID 624296; also: % of control where 0% means no effect; nearly all actives have a fitted effect of over 50% in size
RORgamma inh: blocks mouse ROR gamma transcriptional activity. P51450. Drosophila S2 Gal4-RORgamma UAS-luciferase reporter, 20 h. Potency, µM (doses to about 53.6 µM), for the others: top-dose activity change, negative = inhibition, usual class: inhibitors. 310,000 tested, 5.4% active; also: % is scaled to controls: 0 for no effect and ±100 for the full control effect; nearly all actives have a fitted effect of over 60% in size
Target sequence (P51450 whole entry, looked up, the tested form may be a part): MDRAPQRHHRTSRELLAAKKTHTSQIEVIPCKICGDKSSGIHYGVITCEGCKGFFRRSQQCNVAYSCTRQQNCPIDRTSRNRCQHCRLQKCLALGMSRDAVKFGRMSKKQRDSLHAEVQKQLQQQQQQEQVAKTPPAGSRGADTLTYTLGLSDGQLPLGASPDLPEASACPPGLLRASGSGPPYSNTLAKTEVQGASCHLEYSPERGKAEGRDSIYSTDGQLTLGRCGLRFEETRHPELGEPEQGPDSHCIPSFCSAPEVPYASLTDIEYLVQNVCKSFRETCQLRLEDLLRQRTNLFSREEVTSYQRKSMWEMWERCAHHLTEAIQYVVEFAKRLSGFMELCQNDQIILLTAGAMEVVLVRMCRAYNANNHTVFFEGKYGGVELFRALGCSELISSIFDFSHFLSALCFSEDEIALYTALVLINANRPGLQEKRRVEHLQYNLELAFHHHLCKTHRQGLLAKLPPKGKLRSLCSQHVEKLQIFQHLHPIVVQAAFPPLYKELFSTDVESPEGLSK
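Drosophila Schneider cells stably carrying a metallothionein-driven Gal4 DBD–ROR gamma fusion and a UAS-Photinus luciferase reporter were exposed to compound for 1 hr, then induced with copper sulfate (700 uM final) for 20 hr at ambient temperature before luminescence reading.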
SW480 rerep: induces DNA re-replication in SW480 colon adenocarcinoma cells. SW480 DNA re-replication, Hoechst DNA content imaging, 48 h. Potency, µM (series often up to 46.1 µM), for inactives: top-dose re-replication activation, hits mostly activators. 340,000 tested, 1.8% active; also: % of control where 0% means no effect; nearly all actives have a fitted effect of over 55% in size
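Cells (250 per well) received 23 nL compound or DMSO by pin tool and were kept 48 hr at 37 C, 5% CO2. Nuclei were then stained with Hoechst for 40 min and scanned for DNA content.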
KB-V1 MDR tox: kills drug-selected multidrug resistant KB-V1 cells; KB-V1 MDR cells viability, CellTiter-Glo, 72 h; Potency, µM (doses to about 46.1 µM), most hits filed as cytotoxic; 400,000 tested, 3.4% active; AID 1347076; also: % is scaled to controls: 0 for no effect and ±100 for the full control effect; nearly all actives have a fitted effect of over 60% in size
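Cytotoxicity via CellTiter-Glo luminescence after 72 h compound exposure at 37 degrees C. Cells: drug-selected KB-V1 line, DMEM phenol-red free plus 10% FBS. Compounds tested at multiple concentrations; normalized data fitted to concentration-effect curves.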
VP16 counter: inhibits Gal4-VP16 luciferase reporter, ROR gamma counter-screen; Drosophila S2 Gal4-VP16 UAS-luciferase, luminescence, 20 h; Potency, µM (series often up to 53.6 µM), without a hit: top-dose activity, negative = inhibition, actives largely listed as inhibitors; 310,000 tested, 3.5% active; AID 2546;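 also: Gal4-VP16 expression switched on by copper sulfate through the metallothionein promoter; % is scaled to controls: 0 for no effect and ±100 for the full control effect; nearly all actives have a fitted effect of over 50% in size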
KB-3-1 cytotox: kills parental KB-3-1 adenocarcinoma cells. KB-3-1 viability, CellTiter-Glo ATP luminescence, 72 h. Potency, µM (series often up to 46.1 µM), most hits filed as cytotoxic. 400,000 tested, 1.4% active; also: % is scaled to controls: 0 for no effect and ±100 for the full control effect; nearly all actives have a fitted effect of over 60% in size
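KB-3-1 cells, DMEM (no phenol red) + 10% FBS; compound by pin transfer, 72 h, 37 °C. Readout: CellTiter-Glo luminescence after 10 min. Data normalized, curve-fitted.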
Active calls of the source: *; i = inactive; u = inconclusive; x = no result shown; [ ] = remark or other dose. Calls follow the shape of the dose curve; as a rule, active = well fitted curve in the direction sought with a large enough effect; inconclusive = small, poorly fitted or top-dose-only effect, or another doubt; inactive = no such curve, though single readings can be large; an effect the other way counts as inactive or inconclusive. Potency is read from the fitted curve at half-maximal effect.

SMILES	MCF10A rerep	RORgamma inh	SW480 rerep	KB-V1 MDR tox	VP16 counter	KB-3-1 cytotox
Cc1cccc(NC(=O)/C=C/c2ccc(Cl)cc2)n1	0%	1.6µM*	x	16µM*	7.1µM*	i
CC(=O)N1CCc2cc(S(=O)(=O)NCCC(=O)N3CCc4ccccc4C3)ccc21	2%	u	0%	23µM*	-22%	u
CCOc1ccc(-c2cnc(NCc3ccc(OC)cc3OC)n2C)cc1	x	x	x	i	x	i
COc1ccc(OC)c2sc(NNC(=O)C3COc4ccccc4O3)nc12 (stereo not given)	u	u	-14%	i	-12%	i
CCCNc1nc(Nc2ccc(C)cc2)nc(N2CCCC2)n1	u	u	7%	4.1µM*	u	u
O=C(NCCCN1CCN(Cc2ccccc2)CC1)C1CCN(S(=O)(=O)N2CCC3(CC2)OCCO3)CC1	4%	18%	-18%	i	-8%	i
COc1ccc2cc(CCNS(=O)(=O)c3ccc(C)cc3)c(=O)[nH]c2c1	x	x	x	i	x	i
O=C(COc1ccc(Cl)cc1)NCC(c1ccco1)S(=O)(=O)c1ccc(Cl)cc1 (stereo not given)	x	x	x	i	x	i
O=C(NC(=S)N1CCN(c2ccc([N+](=O)[O-])cc2)CC1)c1ccccc1F	10%	0.56µM*	-2%	21µM*	1µM*	i
COc1cc2c(cc1OC)C(=O)N(C)CC2	3%	8%	-64%	i	5%	i
CC(=O)Oc1ccc2oc(/C=C/N(C)C)c([N+](=O)[O-])c2c1	-2%	-17%	-7%	i	-4%	i
CCC(C(=O)NNC(=O)c1cnccn1)c1ccccc1 (stereo not given)	15%	11µM*	u	u	16µM*	u
CO/N=C\CC(=O)Nc1ccc(Cl)cc1Cl	16µM*	-1%	7.3µM*	5.8µM*	-10%	u
COc1ccc(C(=O)N2CCN(c3nc(C4CC4)nc4sc(C)c(C)c34)CC2)cc1	u	u	14%	23µM*	6%	u
O=C(Cc1c[nH]c2ccccc12)NCc1ccncc1	0%	-1%	-1%	i	4%	i
O=S1(=O)C=C(Sc2nnc(-c3ccccc3)o2)c2ccccc21	u	1.8µM*	0.58µM*	u	3.2µM*	15µM*
CCOC(=O)Cc1c(C)nc2c(-c3ccccc3)c[nH]n2c1=O	u	7.9µM*	-4%	i	-7%[0.365 µM]	u
CCCCOc1ccc(-c2nnn(CC(=O)NCCc3c[nH]c4ccccc34)n2)cc1	u	u	-1%	16µM*	u	i
COc1ccc(C2/C=C\CN(C(=O)C3CC3)[C@H](Cc3ccccc3)C(=O)N2Cc2ccc(F)cc2)cc1 (stereo not given in full)	-26%	11µM*	0%[9.22 µM]	u	-20%	i
COc1ccc(NC(=O)c2cccc(Oc3ccc([N+](=O)[O-])cc3Cl)c2)cc1	6.5µM*	35%	u	u	u	u
Fc1ccc(-c2csc3ncnc(Cl)c23)cc1	u	u	u	i	u	i
N#CC1=C(N)C(C#N)(C#N)C(c2cccnc2)C2CC(c3ccccc3)CC=C12 (stereo not given)	u	11µM*	11%	u	18µM*	i
CCC1CCCCN1C(=O)c1cc(COc2ccc(-n3cncn3)cc2)on1 (stereo not given)	-5%	u	-15%	13µM*	u	18µM*
NC(=S)c1cc2ccc(O)cc2oc1=O	21µM*	-24%	10µM*	i	2%	i
Cc1ccc(CN(C(=O)COc2cccc([N+](=O)[O-])c2)c2ccccn2)o1	x	x	x	i	x	i
SMILES	MCF10A rerep	RORgamma inh	SW480 rerep	KB-V1 MDR tox	VP16 counter	KB-3-1 cytotox
COc1ccc(NC(=O)C2c3ccccc3OCC(=O)N2Cc2ccco2)cc1 (stereo not given)	x	x	x	i	x	u
CCc1ccc(NC(=O)[C@H](Cc2c[nH]c3ccccc23)NC(=O)[C@@H]2Cc3ccccc3CN2)cc1	18µM*	u	16µM*	u	-3%	5.2µM*
Cc1ccc(S(=O)(=O)N(CCc2ccccc2)CC(=O)Nc2cc(C)ccc2C)cc1	x	x	x	i	x	i
COc1ccc(NC(=O)CN2C(=O)COc3ccc(S(=O)(=O)Nc4ccccc4)cc32)cc1	x	x	x	i	x	i
COc1ccc(-c2cc(C(F)(F)F)n3nc(C(=O)Nc4ccc(Cl)cc4C(F)(F)F)cc3n2)cc1OC	x	x	x	i	x	u
Cc1cnc(C)c(Nc2nc(C(N)Cc3ccc(Cl)cc3)cs2)n1 (stereo not given)	x	x	x	21µM*	x	u
COC(=O)c1ccc(NC(=O)CCn2cccn2)cc1	x	x	x	i	x	i
COc1cccc(N2CCN(c3nc(C)cc(C)c3C#N)CC2)c1	u	3%	14%	i	-6%	i
CCc1ccc(C(=O)NN(C(=O)c2ccc(CC)cc2)C(C)(C)C)cc1	-46%	u	u	7.3µM*	4%	u
CCOc1ccc(NC(=O)Nc2nnc(N3CCCCC3C)s2)cc1 (stereo not given)	x	x	x	i	x	i
Cc1cccc(COc2ccc(/C=N/NC(=O)c3nnn(-c4nonc4N)c3CN3CCCCC3)cc2)c1	16µM*	15%	-24%	u	u	i
Cc1ccc(NC(=O)Nc2nnc(-c3ccccc3)o2)cc1	18%	-26%	-6%	i	-11%	i
Cn1nc(C(C)(C)C)cc1C(=O)N1CCCCC1c1cc(C(=O)NCc2cccnc2)no1 (stereo not given)	x	x	x	i	x	i
CCc1ccc(NC(=O)c2ccnc(C(C)(C)C)c2)cc1	-3%	8%	-14%	21µM*	0%	i
CCc1nc2ccc(C(=O)NC3CCN(Cc4ccccc4)CC3)cn2c1N(C)Cc1cc2ccccc2s1	x	x	x	10µM*	x	u
O=C(Nc1nc(-c2ccc(Cl)s2)cs1)c1ccco1	u	-29%	7%	u	17%	i
Cc1ccc(/C=N/NC(=O)c2ccco2)s1	3%	u	-7%	i	-7%	i

Source: PubChem (National Center for Advancing Translational Sciences (NCATS))
